Screens (PubChem BioAssay)
The entries come from a sample that favours hits as a whole.
IL1B secr inh – inhibitors of inflammasome signaling (IL-1 beta secretion). THP-1 LPS/ATP IL-1B secretion, AlphaLISA, 16 h; hits give low values. activity change, % at 57.5 µM. hit rate 4.7% among 360,000; in the data active = activity change below about -50%; inconclusive = mostly about -30% to -49%
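Secreted IL-1B measured by AlphaLISA bead assay after 16 h compound exposure of THP-1 cells; compounds (final up to 57.5 uM) added 1 h before LPS (250 ng/mL) and ATP (1.25 mM) stimulation; lower signal means less secretion.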
DT40 TDP1 CPT – growth inhibition of DT40 Tdp1-/-;hTDP1 cells with camptothecin (screen for TDP1 inhibitors). chicken DT40 Tdp1-/-;hTDP1 cells + 20 nM CPT, ATP luminescence, 48 h. Potency, µM (titrated, usually from 46.2 µM), for inactives: top-dose activity change, negative = growth inhibition, most hits filed as inhibitors. hit rate 12% among 420,000; also: potency is read from the fitted curve at half-maximal effect; nearly all actives have a fitted effect of over 55% in size
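Chicken DT40 Tdp1-/- cells complemented with human TDP1, 400 cells/well, exposed to compounds plus 20 nM camptothecin for at least 48 h at 37 C; viability read as ATP content by CellTiter-Glo luminescence.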
HT1080 IDH1KD tx – HT-1080 IDH1 knockdown cell toxicity (counter line). AID 686971. hit rate 2% among 360,000. HT-1080 IDH1 knockdown viability, ATP luminescence, 48 h. Potency, µM (series often up to 46.1 µM), inactives show top-dose activity, negative = toxicity, actives largely listed as cytotoxic;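 also: potency is read from the fitted curve at half-maximal effect; 0% = DMSO wells and -100% = cell-free medium wells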
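IDH1KD HT-1080 cells, 750/well, RPMI + 5% FBS; compound pinned after 2 h settling; 48 h, 37 °C; CellTiter-Glo luminescence; % activity normalised to DMSO and no-cell wells; curves fitted, classed by r2 and efficacy.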
ALOX12 inh – inhibitors of human 12S-lipoxygenase ALOX12 | P18054 | purified 12hLO, xylenol orange hydroperoxide absorbance | Potency, µM (highest dose often 108 µM), inactives show top-dose activity change, negative = inhibition, most hits filed as inhibitors | hit rate 1.1% among 580,000; also: potency is read from the fitted curve at half-maximal effect
Target sequence (P18054 whole entry, looked up): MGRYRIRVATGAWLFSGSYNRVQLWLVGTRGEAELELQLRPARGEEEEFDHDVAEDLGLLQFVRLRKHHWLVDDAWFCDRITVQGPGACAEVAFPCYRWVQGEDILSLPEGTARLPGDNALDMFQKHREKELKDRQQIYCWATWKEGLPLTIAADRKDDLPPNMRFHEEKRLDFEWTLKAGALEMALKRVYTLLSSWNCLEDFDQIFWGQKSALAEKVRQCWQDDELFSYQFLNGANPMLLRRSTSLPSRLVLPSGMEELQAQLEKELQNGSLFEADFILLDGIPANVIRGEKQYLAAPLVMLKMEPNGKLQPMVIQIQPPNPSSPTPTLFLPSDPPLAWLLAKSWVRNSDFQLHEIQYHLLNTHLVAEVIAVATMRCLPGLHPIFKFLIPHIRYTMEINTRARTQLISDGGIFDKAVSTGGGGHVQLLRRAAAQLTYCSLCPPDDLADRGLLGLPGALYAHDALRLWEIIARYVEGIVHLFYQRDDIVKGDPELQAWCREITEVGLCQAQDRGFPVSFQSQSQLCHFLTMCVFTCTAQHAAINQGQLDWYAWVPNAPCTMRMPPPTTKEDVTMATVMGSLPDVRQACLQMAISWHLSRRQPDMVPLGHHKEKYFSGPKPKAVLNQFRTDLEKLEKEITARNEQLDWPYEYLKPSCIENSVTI
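Hydroperoxide product was detected by ferrous iron/xylenol orange as the 573 to 405 nm absorbance ratio. Arachidonic acid at 40 uM (final) was turned over for 30 min at room temperature by 150 nM human 12hLO, pH 7.0 Hepes buffer, after 15 min compound preincubation.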
HT1080-NT tox – kills 2HG-producing HT-1080-NT fibrosarcoma cells | AID 686970 | HT-1080-NT fibrosarcoma viability, CellTiter-Glo ATP luminescence, 48 h | Potency, µM (series often up to 46.1 µM), without a hit: at the top dose activity, negative = less viability, usual class: cytotoxic | hit rate 1.6% among 360,000;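 also: NT is the 2HG producing partner of a matched IDH1 knockdown line; potency is read from the fitted curve at half-maximal effect; 0% = DMSO-treated cells and -100% = media-only wells without cells; nearly all actives have a fitted effect of over 55% in size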
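Luminescent CellTiter-Glo readout after 48 hours of compound exposure at 37 degrees C defined viability of HT-1080-NT cells. Activity was normalized to DMSO wells and cell-free media wells; concentration-response curves were fitted and assigned curve classes.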
DT40 TDP1 no CPT – qHTS for Inhibitors of human tyrosyl-DNA phosphodiesterase 1 (TDP1): qHTS in cells in absence of CPT. DT40 Tdp1-/- hTDP1 cells, no CPT, ATP luminescence, 48 h. Potency, µM (series often up to 46.2 µM), for inactives: at the top dose activity change, negative = growth inhibition, actives largely listed as inhibitors. hit rate 15% among 420,000. AID 686978, 2013; also: potency is read from the fitted curve at half-maximal effect; nearly all actives have a fitted effect of over 55% in size
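Stably hTDP1-transfected Tdp1-null chicken DT40 cells were treated with library compounds minus camptothecin and grown for at least 48 hr at 37 °C, after which cellular ATP was quantified by luminescence.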
Numbers without * were called inactive; ? = inconclusive; . = no result shown; [ ] = remark or other dose. Unless noted, calls follow the shape of the dose curve; as a rule, active = well fitted curve in the direction sought with a large enough effect; inconclusive = small, poorly fitted or top-dose-only effect, or another doubt; inactive = no such curve, though single readings can be large; an effect the other way counts as inactive or inconclusive. Unless noted, % is scaled to controls: 0 for no effect and ±100 for the full control effect.

SMILES	IL1B secr inh	DT40 TDP1 CPT	HT1080 IDH1KD tx	ALOX12 inh	HT1080-NT tox	DT40 TDP1 no CPT
CC(=O)NCC1(COc2cnccn2)C[C@@H](O)[C@@H](O)C1 (stereo partly drawn)	.	.	.	0.9%[176 µM]	.	.
OC[C@H]1O[C@@H](n2cnc3c(NCc4ccco4)ncnc32)[C@H](O)[C@@H]1O	73.5	2.31µM*	6.51µM*	-9.5%	5.8µM*	2.06µM*
C[C@H](CO)N1C[C@H](C)[C@@H](CN(C)Cc2ccc3c(c2)OCO3)Oc2cc(Br)ccc2S1(=O)=O	27.4	20.6µM*	-26.0%	-12.2%	13.1%	7.31µM*
Cc1ccc(C)c(Cn2c(=O)n(CCCC(=O)NCc3ccco3)c(=O)c3sccc32)c1	12.7	23.1µM*	9.2µM*	20.9%	?	11.6µM*
c1cncc(-c2nc3cc4ccccc4cc3[nH]2)c1	-84.5*	?	-16.2%	11.7%	-27.7%	?
CN(C)S(=O)(=O)c1cccc(NC(=O)COc2ccccc2C(=O)NCc2ccccc2)c1	-7.3	16.4µM*	-0.2%	-24.1%	-5.0%	?
CCONC(=O)c1cccc(NC(C)=O)c1	.	.	.	-42.8%	.	.
C=CCn1c(O)c(N=NC(=O)OCC)c2ccccc21	12.8	?	10.6%	-13.1%	9.3%	?
CC(=O)NC(c1cccc(F)c1)c1nc(-c2cnc3ccccc3c2)cs1 (stereo not drawn)	16.8	?	-5.5%	-8.2%	-11.3%	?
Cc1ccc2oc(-c3ccc(Cl)c(NC(=O)c4cc([N+](=O)[O-])ccc4N4CCOCC4)c3)nc2c1	.	.	.	14.8%	.	.
Cc1nn2c(N3CCCC3)c3c(nc2c1-c1ccccc1)CCC3	16.0	?	-1.8%	-18.1%	5.2%	?
O=C(c1ccc(NC(=S)NCc2ccc(Cl)cc2)cc1)N1CCCCC1	7.2	?	2.1%	-11.3%	3.7%	23.1µM*
CN(CCC#N)C(=O)COC(=O)c1c2c(nc3ccccc13)/C(=C\c1ccco1)CC2	-63.3*	20.6µM*	-24.0%	-28.1%	-21.1%	13µM*
COc1cccc(Oc2cn[nH]c2-c2ccc(O)cc2O)c1	14.7	9.2µM*	?	?	?	?
CCCCOC(=O)COc1ccc2c(C)c(CCC)c(=O)oc2c1	.	.	.	14.6%	.	.
COc1ccccc1C(=O)NC(=O)Nc1cccc(Cl)c1	-3.0	-6.8%	1.0%	?	-8.7%	?
COc1cc(/C=C/c2nc(C#N)c(NC3CC3)o2)cc(OC)c1OC	.	.	.	-51.3%	.	.
c1ccc(-c2csc(-c3nc4ccccc4[nH]3)n2)cc1	.	16.8µM*	.	.	.	26.6µM*
O=C1CS/C(=N/N=C/c2cccs2)N1	10.0	7.6%	0.9%	4.7%	13.5%	3.2%
CCOc1ccc(-c2nc(CSCC(=O)NCCc3ccccc3)c(C)o2)cc1	.	?	.	6.7%	.	18.4µM*
C=Cn1cnc2ccccc21	.	.	.	7.3%	.	.
CNC(=O)C1(N2CCC[C@H]2C(=O)N(C)CCN(C)C)CCC1	.	.	.	74.5%[176 µM]	.	.
COc1ccc2c(c1)c(C(=O)N/N=C/c1cccc(Br)c1)c(C)n2C	0.2	?	-6.1%	-11.4%	-10.3%	10.3µM*
COc1ccc(-c2c(C)[nH]n3c(=O)c(Cc4ccccc4)c(C)nc23)cc1	-0.5	13µM*	?	-12.2%	-15.5%	20.6µM*
CC(=O)N1CCCC(C)(C(=O)N(C)Cc2cccc3ccccc23)C1 (stereo not drawn)	62.6	23.1µM*	1.3%	12.7%	14.2%	?
SMILES	IL1B secr inh	DT40 TDP1 CPT	HT1080 IDH1KD tx	ALOX12 inh	HT1080-NT tox	DT40 TDP1 no CPT
COc1ccc(C2C(C#N)=C(N)OC3=C2C(=O)CC(C)(C)C3)cc1 (stereo not drawn)	-1.3	3.8%	1.7%	-10.5%	0.6%	-0.3%
O=C(O)CCNc1cc(N2CCN(C(=O)c3ccco3)CC2)c2noc3c2c1C(=O)c1ccccc1-3	-71.2*	-1.7%	?	-11.3%	?	-25.7%
O=[N+]([O-])c1cc2c(c([N+](=O)[O-])c1)Nc1ccccc1O2	?	11.6µM*	-3.5%	-24.6%	?	7.31µM*
O=S(=O)(NCCc1nnc2ccc(SCc3c(F)cccc3Cl)nn12)c1ccccc1	.	?	.	-2.8%	.	23.1µM*
Cc1ccc(OCC(=O)N2CCc3ccccc3C2)c([N+](=O)[O-])n1	-17.4	3.2%	17.2%	-14.1%	14.6%	14.2%
CC(C(=O)N1CCN(Cc2ccccc2)CC1)n1nc(C(=O)O)c2ccccc2c1=O (stereo not drawn)	.	.	.	2.4%	.	.
COc1ccc(N(CC(=O)Nc2cc(Cl)ccc2C)S(=O)(=O)c2c(C)n[nH]c2C)cc1	-10.2	4.11µM*	?	-24.7%	?	5.17µM*
c1ccc(-c2cn(C[C@H]3CC[C@@H]([C@@H]4CC[C@H](Cn5cc(-c6ccccn6)nn5)O4)O3)nn2)nc1	2.7	-28.5%	1.0%	?	5.5%	-23.5%
CCc1nc2ccc(C(=O)N3CCCCC3)cn2c1N(CCC(C)C)CCN(C)C	-13.7	-29.8%	15.2%	-4.8%	15.9%	-26.5%
CC(=O)c1ccc(N2CCN(C(=O)C3CCN(S(=O)(=O)c4cccc5nonc45)CC3)CC2)cc1	.	?	.	-23.2%	.	23.1µM*
Cc1c(O)ccc(C(=O)CN2CCN(Cc3ccccc3)CC2)c1O	3.4	-12.2%	-0.4%	-25.9%	-1.3%	-8.6%
COc1ccc(CNc2cc([N+](=O)[O-])ccc2OC)cc1	-23.3	-18.6%	1.0%[9.24 µM]	?	-17.6%	-17.5%
CC(C)(C)c1ccc(C(=O)NNc2ccc(F)cc2F)cc1	-10.7	-10.9%	-23.1%	?	-19.5%	-18.9%
CC(C)Cc1cc(CN2CCC(CO)(Cc3cccc(C(F)(F)F)c3)CC2)[nH]n1	-81.8*	?	?	-13.8%	?	?
CCCN(CCC)C(=O)Cn1c(=O)n(-c2ccc(OC)cc2)c(=O)c2ccc(C(=O)NCc3ccc(C)cc3)cc21	.	?	.	-5.3%	.	16.4µM*
Cc1ccc(-c2nc3cc(NC(=O)CC(C)C)ccc3o2)cc1Cl	.	.	.	-27.3%	.	.
O=C(COc1cc(F)ccc1[N+](=O)[O-])Nc1ccc2c(c1)CCC2	.	.	.	14.6%	.	.
COc1cc(NC(=O)Cn2nc(C(F)(F)F)c3c2CCCC3)c(OC)cc1Cl	.	20.6µM*	.	?	.	16.4µM*
